Experimental findings from PubChem BioAssay AID720514 (Broad Institute, 2013) are described below.

The whole screen tested about 2,100 compounds, of which about 300 (14%) were called active. Another 2% or so got no clear call; they are omitted.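 How the source made its calls: active means every replicate test run called active, with the signal falling and half-maximal concentration within twice the top valid dose; inconclusive means the replicate test runs disagree in their calls; inactive means every test run inactive, including effects in the opposite direction.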 These entries were drawn from the full list. Results with a measured potency or affinity are listed apart.

This assay can be described thus: reduced cellular PGC1a acetyl-lysine signal – cell-based, cherry-picked samples, dose response (AID 720514).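 Further: actives lower the acetylation signal so they count as inhibitors of PGC1a acetylation.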 The conditions noted are these: U2OS PGC1a acetylation, AlphaLISA, overnight; series mostly up to 19.5 µM. (In Alpha technology, singlet oxygen from a donor bead excites a nearby acceptor bead.)
Take `COc1ccccc1-c1ccc2c(c1)O[C@@H](CN(C)Cc1ccc3c(c1)OCO3)[C@@H](C)CN([C@@H](C)CO)S2(=O)=O`: the outcome was inactive.
Consider `COC(=O)c1ccc(NC(=O)C23CC4CC(C2)CC(n2cnc(Cl)n2)(C4)C3)cc1`, for which the molecule was called inactive.
With `CCOc1ccc(N2C(=O)CC(Cc3ccc(Br)cc3)C2=O)cc1` (stereo not given) the entry was “inactive”; with `CCOc1ccc(S(=O)(=O)N2c3ccccc3CC2C)cc1` (stereo not given), “inactive”.
As to `CCCCN=C1NC(=O)C(CC(=O)Nc2ccc(Cl)cc2)S1` (stereo not given), the molecule was classed as inactive.
For the molecule `O=C(Cc1ccccc1)N1CCN(C(=O)c2cccs2)CC1`, the molecule was classed as inactive.
With `CCN1CCN(c2ncc(C(=O)Nc3cc(Cl)ccc3OC)c3ccccc23)CC1` the entry was “inactive”; with `CCN1CCN(c2cc(C)c3cc(NC(=O)c4ccc(Br)o4)ccc3n2)CC1`, “inactive”; with `C[C@H]1CN([C@@H](C)CO)C(=O)c2cccc(NS(=O)(=O)c3ccc(F)cc3)c2O[C@H]1CN(C)Cc1ccc(C(F)(F)F)cc1`, “inactive”.
Next, `COc1ccc(S(=O)(=O)N(C)C[C@@H]2Oc3cc(C#CC4CC4)ccc3S(=O)(=O)N([C@@H](C)CO)C[C@@H]2C)cc1`: “inactive”; `COc1ccc(S(=O)(=O)N(C)C[C@@H]2Oc3cc(C#CC4CC4)ccc3S(=O)(=O)N([C@H](C)CO)C[C@@H]2C)cc1`: “inactive”.
With `CCCCC(=O)Nc1ccc(NC(=O)c2cccs2)cn1`, the result was inactive.
Regarding `OCCNc1nc(N2CCCCC2)nc2ccccc12`, the molecule was classed as inactive.
With `Cc1ccc(-c2nnc(Nc3ccc4c(c3)OCO4)c3ccccc23)cc1S(=O)(=O)NCCO` the entry was “inactive”; with `O=[N+]([O-])c1cc(-c2nnc(Nc3ccc(O)cc3)c3ccccc23)ccc1N1CCOCC1`, “inactive”; with `Cc1ccc2c(CN(Cc3ccccc3)Cc3ccccc3)cc(=O)oc2c1`, “inactive”.
Turning to `COCCNC(=O)c1ccc(C)cc1C`, the molecule was called inactive.
For the molecule `COc1ccc(S(=O)(=O)N2CC[C@@H]3[C@H](CO)Nc4ccc(-c5ccccc5F)cc4[C@@H]32)cc1`, the result was inactive.
Take `Cc1ccc(S(=O)(=O)N(Cc2ccc(F)cc2)Cc2ccco2)cc1`: the call was inactive.
As for `CCOc1ccc(Nc2oc(-c3ccc(Cl)cc3)nc2C#N)cc1`, the outcome was inactive.
For `COCC(=O)Nc1ccc2c(c1)OC[C@@H](C)N(CCc1ccccc1)C[C@H](C)[C@H](OC)CN(C)C2=O`, the result was inactive.
Next, `COc1ccc(S(=O)(=O)N(C)C[C@@H]2Oc3ccc(NC(=O)CCN4CCOCC4)cc3C(=O)N([C@H](C)CO)C[C@H]2C)cc1`: “inactive”; `CO[C@@H]1CN(C)C(=O)c2cc(NC(=O)c3ccc4c(c3)OCO4)ccc2OC[C@@H](C)N(CC2CC2)C[C@H]1C`: “inactive”; `COC(=O)c1c(NC(=O)COC(=O)[C@@H](NS(=O)(=O)c2ccccc2)C(C)C)sc2c1CCC2`: “inactive”.
Next, `Cc1cc(Nc2ccccc2)cc(=O)n1C`: “inactive”.
Regarding `CCN(CC)CCOc1ccc(/C(=C(\Cl)c2ccccc2)c2ccccc2)cc1`, the result was inactive.
Consider `COc1ccc(CN(CCC(C)C)S(=O)(=O)c2ccccc2Br)cc1`, for which the molecule was called inactive.
Consider `O=C(NC1CCCCC1)c1cccnc1C(=O)O`, for which the outcome was inactive.
Take `Nc1nnc(SCC(=O)NC2CCCCC2)n1-c1ccccc1`: the result was inactive.
For the molecule `Cc1ccccc1Cn1cc(NC(=O)c2cc(-c3cccs3)on2)cn1`, the result was inactive.
Take `Cc1cc2cc3c(cc2nc1SCC(=O)OC(C)C)OCCO3`: the result was inactive.
As to `Cc1cccc(-c2ccc3[nH]c4c(c3c2)CCN2C[C@@H]([C@H](C)O)[C@@H](N(C)C(=O)NC3CCCCC3)C[C@@H]42)c1`, the result was inactive.
Turning to `O=C(Nc1ccc(-c2noc(CCc3ccccc3)n2)cc1)c1cccnc1`, the outcome was inactive.
Regarding `COC(=O)c1ccc2[nH]c3cccc(/C(=C/c4ccccc4)c4ccccc4)c3c2c1`, the outcome was inactive.
For the molecule `O=C(Nc1cnc2ccccc2c1)c1cccnc1`, the call was inactive.
For `COc1ccc(Br)cc1CNc1ccccc1`, the molecule was called inactive.
Turning to `Cc1cc(C)n2c(SCC(=O)NCc3ccco3)nnc2n1`, the molecule was called inactive.
As to `CCn1c(SCC(=O)Nc2ccc(NC(=O)c3ccco3)cc2)nnc1-c1cccs1`, the molecule was classed as inactive.
On to `NC(=O)Cc1ccc2c(c1)[nH]c1ccccc12`, for which the outcome was inactive.
As to `COc1ccccc1-c1ccc(C2[C@@H]3CN(S(=O)(=O)c4ccc(C)cc4)C[C@H]2N3)cc1` (stereo not given in full), the molecule was classed as inactive.
As to `Cc1ccc(S(=O)(=O)N2C[C@@H]3N[C@H](C2)[C@@H]3c2ccc(-c3cccc(C)c3)cc2)cc1`, the outcome was inactive.
Consider `O=S(=O)(c1ccc(Cl)cc1)N1[C@@H]2CNC[C@H]1C2c1ccc(-c2cccc(F)c2)cc1` (stereo not given in full), for which the call was inactive.
On to `Cc1ccccc1-c1ccc(C2[C@@H]3CN(S(=O)(=O)c4ccccc4C)C[C@H]2N3)cc1` (stereo not given in full), for which the molecule was classed as inactive.
On to `Fc1ccc(CN(Cc2ccccc2)C(c2cccs2)c2nnnn2C2CCCCC2)cc1` (stereo not given), for which the call was inactive.
As for `O=C(NCc1ccc(Cl)cc1)C1CCC(CNc2c(N3CCCC3)c(=O)c2=O)CC1` (stereo not given), the outcome was inactive.
On to `Cc1cccc(Oc2nccc(C(F)(F)F)c2C(=O)Nc2ccc(F)cc2F)c1`, for which the outcome was inactive.
Consider `c1coc(CN(Cc2cccs2)Cc2nnnn2C2CCCCC2)c1`, for which the molecule was called inactive.
In the case of `C[C@@H](c1ccccc1)N1Cc2ccccc2Oc2cc(Br)ccc2S1(=O)=O`, the molecule was classed as inactive.
Next, `CCOC(=O)C1=CC[C@@H](c2ccc(F)cc2)N(S(=O)(=O)c2ccc(C)cc2)[C@H]1c1ccccc1`: “inactive”; `C=C[C@H]1C(C(=O)OCC)=CC[C@@H](c2ccccc2)N1S(=O)(=O)c1ccc(C)cc1`: “inactive”; `O=C(Nc1cccnc1)c1ccc(Oc2ccccc2)cc1`: “inactive”.
Take `Nc1ccc(N2CCCCC2)cc1N1CCCCC1`: the call was inactive.
Consider `O=C(Nc1cccnc1)c1ccc(Br)s1`, for which the call was inactive.
For `Cc1ccc2[nH]c(=O)c(CN(Cc3ccc4c(c3)OCO4)Cc3nnnn3C3CCCC3)cc2c1`, the call was inactive.
In the case of `O=C(c1ccc(F)cc1)N1CC(=O)N2[C@H](CO)[C@@H](c3ccc(C#CCC4CCCC4)cc3)[C@@H]2C1`, the molecule was called inactive.
With `O=C(Nc1ccc(F)cc1)N1CC(=O)N2[C@@H](CO)[C@H](c3ccc(Br)cc3)[C@@H]2C1`, the call was inactive.
Next, `CC(C)CC#Cc1ccc([C@@H]2[C@H](CO)N3CCCCN(S(=O)(=O)Cc4ccccc4)C[C@@H]23)cc1`: “inactive”; `Cc1cccc(OC2(c3ccccc3)OC(=O)c3ccccc32)c1C` (stereo not given): “inactive”; `O=C(COc1cccnc1[N+](=O)[O-])NCCc1ccc(Cl)cc1`: “inactive”.
As to `COc1cccc(-c2ccc(C3[C@@H]4CN(S(=O)(=O)c5cccc(OC)c5)C[C@H]3N4)cc2)c1` (stereo not given in full), the molecule was called inactive.
